Laboratory results: publication PMC5540273 (PLoS ONE, 2017)

Assays:
Details in all cases: concentration: 1 μM, replicates: in singlicate; n = 1
KIT = system: KIT
LATS1 = system: LATS1
LATS2 = system: LATS2
LCK = system: LCK
LIMK1 = system: LIMK1
LIMK2 = system: LIMK2
LKB1 = system: T1, LKB1
T1 construct: gene STK11

LOK = system: T2, LOK
T2 construct: gene STK10

LRRK2 = system: LRRK2
LTK = system: LTK
LYN = system: LYN
LZK = system: T3, LZK
T3 construct: gene MAP3K13

MAK = system: MAK
MAP3K15 = system: MAP3K15
MAP3K1 = system: MAP3K1
MAP3K2 = system: MAP3K2
MAP3K3 = system: MAP3K3
MAP3K4 = system: MAP3K4
MAP4K2 = system: MAP4K2
MAP4K3 = system: MAP4K3
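Note: KINOMEscan kinase panel screen.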

Row | Compound | %Inh (KIT) | %Inh (LATS1) | %Inh (LATS2) | %Inh (LCK) | %Inh (LIMK1) | %Inh (LIMK2) | %Inh (LKB1) | %Inh (LOK) | %Inh (LRRK2) | %Inh (LTK) | %Inh (LYN) | %Inh (LZK) | %Inh (MAK) | %Inh (MAP3K15) | %Inh (MAP3K1) | %Inh (MAP3K2) | %Inh (MAP3K3) | %Inh (MAP3K4) | %Inh (MAP4K2) | %Inh (MAP4K3)
1 | CCn1c(-c2ccccn2)nc2cnccc21 [SB-736398] | 0% | 0% | 0% | 12% | 13% | 0% | 0% | 0% | 31% | 1% | 0% | 11% | 11% | 2% | 8% | 3% | 0% | 19% | 0% | 0%
2 | CCn1c(-c2cccnc2O)nc2cnccc21 [SB-736715] | 0% | 0% | 0% | 0% | 0% | 0% | 27% | 0% | 0% | 0% | 0% | 11% | 13% | 0% | 0% | 0% | 0% | 0% | 0% | 0%
3 | COc1ccccc1CNC(=O)c1cc(C(=O)c2ccccc2C)c[nH]1 [GSK364507] | 41% | 0% | 0% | 12% | 8% | 5% | 0% | 0% | 0% | 0% | 0% | 0% | 7% | 3% | 6% | 15% | 0% | 32% | 0% | 0%
4 | Fc1cccc(COc2nnc(-c3ccc4c(c3)CCO4)o2)c1 | 3% | 0% | 0% | 0% | 0% | 0% | 16% | 0% | 4% | 0% | 6% | 14% | 0% | 17% | 17% | 0% | 0% | 0% | 0% | 2%
5 | Cl.Oc1ccc(-c2nc(-c3ccccc3)[nH]c2-c2ccncc2)cc1 [SB-428218] | 26% | 0% | 48% | 20% | 0% | 0% | 8% | 0% | 0% | 0% | 33% | 47% | 18% | 0% | 0% | 0% | 0% | 7% | 0% | 0%
6 | C[C@@H]1CCCCN1c1cc(-c2ccc3c(N)n[nH]c3c2)nc(N)n1 [GSK2258759] | 4% | 23% | 14% | 0% | 0% | 19% | 0% | 0% | 0% | 0% | 0% | 0% | 22% | 0% | 0% | 0% | 0% | 0% | 0% | 1%
7 | Cc1ccc(C(=O)Nc2ccc(Nc3ccnc4cc(-c5ccccn5)ccc34)cc2O)cc1.Cl [GW440146] | 89% | 0% | 0% | 84% | 0% | 2% | 9% | 14% | 4% | 12% | 44% | 10% | 25% | 21% | 3% | 0% | 0% | 25% | 0% | 0%
8 | Cc1cc(-c2ccc3c(c2)CC[C@@H](N[C@@H](C)c2ccccc2)C3)cnc1N.Cl [GW412617] | 60% | 0% | 0% | 34% | 0% | 0% | 0% | 0% | 33% | 0% | 0% | 7% | 15% | 0% | 17% | 20% | 0% | 0% | 97.4% | 36%
9 | Fc1cc(Cl)ccc1Nc1ccnc2cc(I)ccc12 [GW551191] | 49% | 0% | 0% | 24% | 0% | 0% | 0% | 0% | 37% | 13% | 14% | 0% | 40% | 0% | 7% | 0% | 0% | 0% | 0% | 0%
10 | COc1ccc2nc(-c3cccc(C)n3)nc(Nc3ccncc3)c2c1 [GSK204919] | 26% | 0% | 0% | 4% | 20% | 3% | 0% | 0% | 0% | 0% | 0% | 0% | 25% | 0% | 22% | 0% | 0% | 9% | 0% | 12%
11 | O=c1cc(N2CCOCC2)nc2n(Cc3cccc(Cl)c3Cl)ccn12 [GSK2286295] | 32% | 0% | 13% | 9% | 0% | 0% | 0% | 0% | 31% | 0% | 97.8% | 0% | 78% | 0% | 6% | 0% | 0% | 25% | 0% | 0%
